The values that follow come from PubChem BioAssay (EPA / NIEHS).

Holding throughout (settings): mRNA level, 48 h; actives raise or lower the signal
Read-out in assay [1]: Cyclin D1 (CCND1), CCND1 (gene 595)
The experiment in a line: LTEA_HepaRG_CCND1: Life Technologies and Expression Analysis (LTEA) Assay for Cyclin D1 (CCND1) using HepaRG (AID 2283451). The method, boiled down:
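qRT-PCR (Fluidigm 96.96 array) read-out of transcript level, housekeeping-normalized (ACTB/GAPDH/POLR2A). HepaRG cells, 48 h chemical exposure, 8-point half-log series from 100 uM, 0.5% DMSO vehicle; gain or loss relative to DMSO baseline.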

Read-out in assay [2]: catalase (CAT), CAT (gene 847)
The experiment in a line: LTEA_HepaRG_CAT: Life Technologies and Expression Analysis (LTEA) Assay for catalase (CAT) using HepaRG (AID 2283452). The method, boiled down: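 Differentiated HepaRG cells in serum-free induction medium were dosed 48 h in duplicate, eight half-log concentrations from 100 uM in 0.5% DMSO. Transcript measured by TaqMan qRT-PCR, normalised to ACTB/GAPDH/POLR2A, fitted bidirectionally against DMSO.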

Read-out in assay [3]: flavin-containing dimethylaniline monooxygenases 3 (FMO3), FMO3 (gene 2328)
The experiment in a line: LTEA_HepaRG_FMO3: Life Technologies and Expression Analysis (LTEA) Assay for flavin-containing dimethylaniline monooxygenases 3 (FMO3) using HepaRG (AID 2283453). The method, boiled down: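 FMO3 transcript quantified by TaqMan qRT-PCR against three housekeeping genes after 48 h chemical exposure of HepaRG cells. Eight-point half-log series, top 100 uM, 0.5% DMSO vehicle; phenobarbital 1mM induction control; up- or down-regulation fitted.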

Read-out in assay [4]: Cytochrome P450 (CYP1A1), CYP1A1 (gene 1543)
The experiment in a line: LTEA_HepaRG_CYP1A1: Life Technologies and Expression Analysis (LTEA) Assay for Cytochrome P450 (CYP1A1) using HepaRG (AID 2283454). An outline of the steps: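 qRT-PCR read-out: CYP1A1 transcript normalized to three housekeeping genes, fitted bidirectionally against 0.5% DMSO vehicle baseline. Human HepaRG cells, 48 h chemical exposure, 8-point half-log series topping at 100 uM.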

Read-out in assay [5]: CFLAR gene, CFLAR (gene 8837)
The experiment in a line: LTEA_HepaRG_CFLAR: Life Technologies and Expression Analysis (LTEA) Assay for CFLAR gene using HepaRG (AID 2283455). The method, boiled down: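 Gain- or loss-of-signal changes in CFLAR transcript were fitted bidirectionally relative to 0.5% DMSO. Cells (HepaRG, duplicate wells) were dosed for 48 h across eight half-log concentrations topping at 100 uM; quantitation by TaqMan qRT-PCR.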

Read-out in assay [6]: Forkhead box O1 (FOXO1), FOXO1 (gene 2308)
The experiment in a line: LTEA_HepaRG_FOXO1: Life Technologies and Expression Analysis (LTEA) Assay for Forkhead box O1 (FOXO1) using HepaRG (AID 2283456). An outline of the steps:
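Using one lot of HepaRG hepatic cells kept in 0.5% DMSO, the team applied test chemicals in duplicate, half-log dilutions from 100 uM, for 48 h. Expression, normalised to ACTB/GAPDH/POLR2A, was compared with vehicle in either direction.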

Read-out in assay [7]: Forkhead box O3 (FOXO3), FOXO3 (gene 2309)
The experiment in a line: LTEA_HepaRG_FOXO3: Life Technologies and Expression Analysis (LTEA) Assay for Forkhead box O3 (FOXO3) using HepaRG (AID 2283459). An outline of the steps: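 Gene-expression endpoint: FOXO3 transcript level by qRT-PCR in HepaRG cultures treated 48 h with chemicals up to 100 uM (half-log, 0.5% DMSO vehicle).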

Read-out in assay [8]: growth arrest and DNA damage 45 (GADD45B), GADD45B (gene 4616)
The experiment in a line: LTEA_HepaRG_GADD45B: Life Technologies and Expression Analysis (LTEA) Assay for growth arrest and DNA damage 45 (GADD45B) using HepaRG (AID 2283461). The method, boiled down: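 qRT-PCR read-out (Fluidigm TaqMan, housekeeping-normalized) of mRNA change in human HepaRG cells after 48 h chemical exposure; 8-point curve, top 100 uM, half-log steps, 0.5% DMSO vehicle; gain or loss fitted relative to DMSO baseline.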

Read-out in assay [9]: ABC Transporter (ABCC3), ABCC3 (gene 8714)
The experiment in a line: LTEA_HepaRG_ABCC3: Life Technologies and Expression Analysis (LTEA) Assay for ABC Transporter (ABCC3) using HepaRG (AID 2283462). The method, boiled down: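 qRT-PCR read-out of ABCC3 transcript, normalized to three housekeeping genes (ACTB, GAPDH, POLR2A), after 48 h chemical exposure of human HepaRG cells. Eight half-log concentrations, highest 100 uM, in 0.5% DMSO; gain or loss fitted relative to DMSO baseline.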

Read-out in assay [10]: ABC Transporter (ABCB11), ABCB11 (gene 8647)
The experiment in a line: LTEA_HepaRG_ABCB11: Life Technologies and Expression Analysis (LTEA) Assay for ABC Transporter (ABCB11) using HepaRG (AID 2283463). The method, boiled down: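 Using HepaRG cultures held in 0.5% DMSO, chemicals were tested at half-log dilutions from 100 uM for 48 h. Induction or suppression of ABCB11 mRNA, normalized to ACTB, GAPDH and POLR2A, was fitted bidirectionally against vehicle.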

Read-out in assay [11]: ABC Transporter (ABCC2), ABCC2 (gene 1244)
The experiment in a line: LTEA_HepaRG_ABCC2: Life Technologies and Expression Analysis (LTEA) Assay for ABC Transporter (ABCC2) using HepaRG (AID 2283464). The method, boiled down: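 qRT-PCR (TaqMan, Fluidigm array) read-out of ABCC2 mRNA, normalized to three housekeeping genes. Differentiated HepaRG cells were treated 48 h in serum-free induction medium with 8-point half-log series from 100 uM in 0.5% DMSO; curves fitted bidirectionally relative to DMSO.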

Read-out in assay [12]: Broad substrate specificity ATP-binding cassette transporter ABCG2 (Homo sapiens) (UniProt Q9UNQ0)
The experiment in a line: LTEA_HepaRG_ABCG2: Life Technologies and Expression Analysis (LTEA) Assay for ABC Transporter (ABCG2) using HepaRG (AID 2283465). An outline of the steps:
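Gene expression of ABCG2 in HepaRG liver cells is quantified by qRT-PCR following 48 h exposure across an eight-point series topping at 100 uM. Values come from bidirectional fitting relative to DMSO vehicle.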

Read-out in assay [13]: ATP-citrate lyase (ACLY), ACLY (gene 47)
The experiment in a line: LTEA_HepaRG_ACLY: Life Technologies and Expression Analysis (LTEA) Assay for ATP-citrate lyase (ACLY) using HepaRG (AID 2283466). The method, boiled down:
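ACLY expression changes in human HepaRG liver cells are quantified by qRT-PCR after 48 h exposure to test chemicals (maximum 100 uM, half-log steps). Values are fitted in both directions relative to 0.5% DMSO vehicle.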

Read-out in assay [14]: Peroxisomal acyl-coenzyme A oxidase 1 (ACOX1) gene, ACOX1 (gene 51)
The experiment in a line: LTEA_HepaRG_ACOX1: Life Technologies and Expression Analysis (LTEA) Assay for Peroxisomal acyl-coenzyme A oxidase 1 (ACOX1) gene using HepaRG (AID 2283467). An outline of the steps:
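Human HepaRG hepatic cultures, 48 h treatment with test chemicals up to 100 uM. ACOX1 expression read by qRT-PCR relative to 0.5% DMSO vehicle.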

Read-out in assay [15]: Alkaline Phosphatase, Placental (ALPP) gene, ALPP (gene 250)
The experiment in a line: LTEA_HepaRG_ALPP: Life Technologies and Expression Analysis (LTEA) Assay for Alkaline Phosphatase, Placental (ALPP) gene using HepaRG (AID 2283468). An outline of the steps:
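qRT-PCR readout of ALPP mRNA (Fluidigm TaqMan), normalized to ACTB/GAPDH/POLR2A, after 48 h chemical exposure of HepaRG cells; 8-point half-log series, top 100 uM, 0.5% DMSO vehicle. Bidirectional curve fit versus DMSO baseline.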

Read-out in assay [16]: Bcl-2 (BAD) gene, BAD (gene 572)
The experiment in a line: LTEA_HepaRG_BAD: Life Technologies and Expression Analysis (LTEA) Assay for Bcl-2 (BAD) gene using HepaRG (AID 2283469). An outline of the steps: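 Activity values reflect up- or down-regulation of BAD mRNA in human HepaRG hepatic cells treated 48 h in serum-free medium, with eight-point half-log dosing capped at 100 uM and 0.5% DMSO vehicle.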

Read-out in assay [17]: Bcl-2 (BAX) gene, BAX (gene 581)
The experiment in a line: LTEA_HepaRG_BAX: Life Technologies and Expression Analysis (LTEA) Assay for Bcl-2 (BAX) gene using HepaRG (AID 2283470). An outline of the steps:
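Gene expression measured by Fluidigm qRT-PCR with three housekeeping genes for normalisation. HepaRG cells, plated 48 h beforehand, treated 48 h at up to 100 uM (8-point, half-log) in 0.5% DMSO. Bidirectional fitting versus DMSO.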

Read-out in assay [18]: ABC Transporter (ABCB1), ABCB1 (gene 5243)
The experiment in a line: LTEA_HepaRG_ABCB1: Life Technologies and Expression Analysis (LTEA) Assay for ABC Transporter (ABCB1) using HepaRG (AID 2283460). The method, boiled down: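 Human liver HepaRG line treated 48 h with up to 100 uM compound (eight half-log points, 0.5% DMSO); ABCB1 mRNA change fitted bidirectionally against DMSO controls.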

The source made the active and inactive calls. Rule for the calls: active = hit-call score of the fitted dose curve at least 0.9, where 1 is the maximum; inactive = score below 0.9.

Sequence of Broad substrate specificity ATP-binding cassette transporter ABCG2 (Homo sapiens) (Q9UNQ0 whole entry, looked up): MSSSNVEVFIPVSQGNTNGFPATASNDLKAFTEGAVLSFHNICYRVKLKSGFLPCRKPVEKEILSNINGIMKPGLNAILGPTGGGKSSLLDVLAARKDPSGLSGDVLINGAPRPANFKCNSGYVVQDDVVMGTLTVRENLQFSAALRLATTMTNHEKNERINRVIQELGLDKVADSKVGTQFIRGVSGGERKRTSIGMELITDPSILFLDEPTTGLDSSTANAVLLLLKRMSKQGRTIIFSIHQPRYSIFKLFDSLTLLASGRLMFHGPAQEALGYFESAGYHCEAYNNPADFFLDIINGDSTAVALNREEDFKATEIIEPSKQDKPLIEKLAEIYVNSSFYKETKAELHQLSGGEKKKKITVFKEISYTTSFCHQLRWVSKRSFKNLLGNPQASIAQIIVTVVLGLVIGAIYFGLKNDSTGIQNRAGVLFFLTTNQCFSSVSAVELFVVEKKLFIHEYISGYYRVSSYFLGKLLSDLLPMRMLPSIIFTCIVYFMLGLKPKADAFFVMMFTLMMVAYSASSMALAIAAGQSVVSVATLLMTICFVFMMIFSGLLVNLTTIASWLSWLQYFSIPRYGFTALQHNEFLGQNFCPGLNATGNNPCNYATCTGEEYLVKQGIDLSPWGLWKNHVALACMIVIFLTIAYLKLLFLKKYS

One may read the AC50 as the midpoint of the concentration-response curve, whichever way the signal moves. As for `CCOc1cccc(C2(N3CCN(c4ccccc4)CC3)CCC(C)CC2)c1` (configuration not stated), the call in assay [1], in assay [2], in assay [3], in [5], in assay [6] and in assay [7] was inactive. In addition, the outcome in [8], in assay [9], in assay [10], in [11], in assay [12] and in assay [13] was inactive. For the same molecule, the outcome in assay [14], in assay [15], in [16] and in assay [17] was inactive. In assay [4], the concentration at half-maximal activity (AC50) is 35.9 µM (active).

Take `COC(=O)Nc1nc2ccccc2[nH]1`: the call in assay [1], in assay [2], in assay [3], in [5], in assay [6] and in assay [7] was inactive. Moreover, the molecule was classed as inactive in assay [8], in assay [10], in assay [11], in assay [12], in assay [13] and in assay [14]. Moreover, the outcome in assay [15], in [16] and in [17] was inactive. Further, the half-maximal activity concentration (AC50) in assay [4] is 24.7 µM (active).

`c1ccc(NNc2ccccc2)cc1`: the call in assay [1], in assay [2], in assay [3], in [5], in assay [6] and in [7] was inactive. In addition, the result in assay [18], in assay [10], in assay [11], in assay [12], in assay [13] and in assay [14] was inactive. Also, the molecule was classed as inactive in assay [15], in assay [16] and in [17]. Also, the AC50 in assay [4] is 31.6 µM (active).

As for `N#CC(Br)Br`, the call in [1], in assay [2], in [3], in assay [4], in assay [5] and in [6] was inactive. Moreover, the call in assay [7], in assay [18], in assay [10], in [11], in [12] and in [13] was inactive. Moreover, the molecule was classed as inactive in assay [14], in assay [15], in assay [16] and in assay [17].

For `Brc1ccc(Oc2ccccc2)cc1`, the molecule was called inactive in assay [1], in assay [2], in assay [3], in [5], in [6] and in [7]. Moreover, the outcome in assay [8], in [10], in [11], in assay [12], in assay [13] and in [14] was inactive. Moreover, the result in [15], in assay [16] and in [17] was inactive. In [4], the AC50 is 50 µM (active).

`N#CC(Br)(Br)C(N)=O`: the outcome in assay [1], in assay [2], in assay [3], in assay [4], in [5] and in assay [6] was inactive. Besides, the result in assay [7], in [9], in [10], in [11], in [12] and in assay [13] was inactive. Besides, the outcome in assay [14], in assay [15], in [16] and in assay [17] was inactive.
